# Sampled rows, rich in hits. Any-hit rate of the full collection: about 9.4%.
# SMN2 splice up: qHTS Assay for Enhancers of SMN2 Splice Variant Expression; HEK293 SMN2-luciferase splicing reporter, luminescence, 30-36 h; actives 2.8% (n = 210,000); AID 1458, 2008; Potency, µM (series often up to 46.1 µM), actives largely listed as activators; also: nearly all actives have a fitted effect of over 55% in size
#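 qHTS luciferase splicing reporter: luminescence rises when SMN2 exon 7 is included in transfected HEK293 cells. Compound exposure lasted 30-36 h at 37C, with 4.5 mM final sodium butyrate as control, followed by a ONE-Glo read.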
# FLuc counter: qHTS profiling assay for firefly luciferase inhibitor/activator using purifed enzyme and Km concentrations of substrates (counterscreen for miR-21 project); actives 6.9% (n = 360,000); Potency, µM (titrated, usually from 57.5 µM), actives largely listed as inhibitors; AID 588342, 2011; Luciferin 4-monooxygenase (Photinus pyralis), P08659; purified FLuc, Km substrates, luminescence inhibition; also: nearly all actives have a fitted effect of over 55% in size
# Target sequence (P08659 whole entry, looked up): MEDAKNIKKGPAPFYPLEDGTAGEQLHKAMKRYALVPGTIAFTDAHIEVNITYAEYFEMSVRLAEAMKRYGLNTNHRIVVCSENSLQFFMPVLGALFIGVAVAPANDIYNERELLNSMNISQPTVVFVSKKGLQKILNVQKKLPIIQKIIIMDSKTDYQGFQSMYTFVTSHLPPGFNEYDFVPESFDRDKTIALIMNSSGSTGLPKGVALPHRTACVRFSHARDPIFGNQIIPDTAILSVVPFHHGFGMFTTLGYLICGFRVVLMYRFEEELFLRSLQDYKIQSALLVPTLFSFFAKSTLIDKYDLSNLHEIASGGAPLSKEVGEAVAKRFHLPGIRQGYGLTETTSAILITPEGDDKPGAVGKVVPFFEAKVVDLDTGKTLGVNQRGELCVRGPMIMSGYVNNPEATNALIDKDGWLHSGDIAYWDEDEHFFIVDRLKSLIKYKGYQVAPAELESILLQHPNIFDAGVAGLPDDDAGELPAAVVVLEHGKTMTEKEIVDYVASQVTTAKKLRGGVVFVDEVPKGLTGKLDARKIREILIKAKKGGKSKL
#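 Purified P. pyralis luciferase, 10 nM final, with Km-level 10 uM D-luciferin and 10 uM ATP in 50 mM Tris acetate pH 7.5, 10 mM Mg acetate, 0.01% Tween-20, 0.05% BSA; 6-point qHTS titration about 60 µM downward; luminescence read.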
# Rab9 promoter act: qHTS Assay for Rab9 Promoter Activators. Huh7 Rab9 promoter-luciferase reporter, luminescence, 24 h. Potency, µM (top dose mostly 9.22 µM), usual class: activators. actives 2.8% (n = 320,000). AID 485297, 2010; also: nearly all actives have a fitted effect of over 60% in size
#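 Measured in stably transfected Huh7 cells bearing a Rab9 promoter–luciferase construct: 24 h compound treatment at 37 °C, followed by luminescence detection.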
# ELG1 DNA repair: qHTS screen for small molecules that inhibit ELG1-dependent DNA repair in human embryonic kidney (HEK293T) cells expressing luciferase-tagged ELG1 | HEK293T ELG1-luciferase reporter, luminescence, 16 h; DNA damage induced by 5-fluorouridine | Potency, µM (top dose mostly 46.1 µM), usual class: inhibitors | actives 2.3% (n = 330,000) | AID 504467, 2011; also: nearly all actives have a fitted effect of over 55% in size
#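 Step one: seed 2,000 cells per well. Step two: pin-transfer compound or DMSO alongside 5-fluorouridine. Step three: incubate 16 hr, 37 °C, 5% CO2. Step four: add ONE-Glo, wait 30 min, read luminescence.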
# ELG1 genotoxic: qHTS screen for small molecules that induce genotoxicity in human embryonic kidney (HEK293T) cells expressing luciferase-tagged ELG1; HEK293T ELG1-luciferase reporter, luminescence, 16 h; Potency, µM (doses to about 46 µM), actives largely listed as activators; actives 1.3% (n = 330,000); also: nearly all actives have a fitted effect of over 60% in size
#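 HEK293T cells expressing luciferase-tagged ELG1 were exposed to compound or DMSO vehicle for 16 hr at 37 °C and 5% CO2. Luciferase activity was then measured with ONE-Glo after 30 min at room temperature.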
# NPC1 promoter act: qHTS Assay for NPC1 Promoter Activators; Huh7 NPC1 promoter luciferase reporter, 24 h; Potency, µM (series often up to 9.22 µM), actives largely listed as activators; actives 2.4% (n = 320,000); AID 485313, 2010; also: nearly all actives have a fitted effect of over 60% in size
#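 NPC1 promoter–luciferase Huh7 cells; 24 h compound; luminescence.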
# Numbers stand for hits; 0 = inactive; ? = inconclusive; - = no result given; [ ] = another dose, or the depositor's remark. Calls follow the shape of the dose curve; as a rule, active = well fitted curve in the direction sought with a large enough effect; inconclusive = small, poorly fitted or top-dose-only effect, or another doubt; inactive = no such curve, though single readings can be large; an effect the other way counts as inactive or inconclusive.
SMILES,SMN2 splice up,FLuc counter,Rab9 promoter act,ELG1 DNA repair,ELG1 genotoxic,NPC1 promoter act
Cc1ccc(CNc2ccc3c(c2)ncn3C)cc1,18µM,12µM,2µM,?,8.2µM,3.2µM
COc1ccc(NC(=O)CSC2=Nc3ccccc3C3=NC(CCC(=O)NCCc4ccccc4)C(=O)N23)c(OC)c1 (centres undefined),-,0,-,-,-,-
CCn1c(CCNC(=O)c2cccs2)nnc1SCC(=O)Nc1nc(-c2ccccc2)cs1,0,?,0,23µM,0,0
CCCSc1nn2c(=O)c3ccccc3nc2s1,35µM,7.6µM,2µM,?,2.9µM,4µM
Cc1cc(NC(=O)c2cccc(C(=O)Nc3cc(C)on3)n2)no1,0,0,0,?,0,0
COc1ccc(NC(=O)c2ccc(Cn3cc(Cl)cn3)cc2)cc1,-,0,0,0,0,0
Cc1noc(C)c1CSCC(=O)N1CCN(c2ccc(F)cc2)CC1,0,0,0,11.2µM,0,0
Cc1c(CC(=O)NCC(=O)O)c(=O)oc2cc3occ(-c4ccccc4)c3cc12,-,24µM,0,0,0,0
CCOc1c2ccc(C(=O)NCCc3ccc(C)cc3)cc2nn1CC,0,0,0,0,0,0
O=C(Nc1ccccc1)Nc1cccc2ccccc12,-,?,0,0,0,0
O=C(COC(=O)c1ccc(Cl)nc1)c1ccc2c(c1)OCCO2,0,0.76µM,1.6µM,?,?,4µM
O=C(Nc1cccc(F)c1)c1ccc(-c2ccccc2Cl)o1,11µM,9.5µM,0,?,?,0
Cc1ccc(NC(=S)N2CCCC(c3nc4ccc(C)cc4[nH]3)C2)c(C)c1 (centres undefined),0,0,0,0,0,0
COc1ccc(Cl)c2c1[nH]c1nc(SCc3ccccn3)nnc12,6.31µM,6.01µM,1.78µM,?,20.6µM,2.82µM
CC(C)(C)OC(=O)N1CCN(C(=O)c2[nH]cnc2C(=O)Nc2ccc(Cl)cc2)CC1,-,-,-,20.6µM,0,-
CC1CCC/C=C/C(=O)c2c(O)cc(O)cc2CC(=O)O1 (centres undefined),-,0,0,8.2µM,0,0
CCCn1c2ccccc2c2nnc(SC(CC)C(=O)Nc3cc(C)on3)nc21 (centres undefined),0,0,0,23.1µM,0,0
CCOC(=O)N1CCN(C(=O)c2oc3ccc(S(=O)(=O)N4CCCCCC4)cc3c2C)CC1,0,0,0,?,0,0
Cc1nn(-c2ccccc2)c(Cl)c1/C=N/NC(=O)CNC(=O)c1ccccc1Cl,0,19µM,0,?,0,0
COC(=O)c1ccc2[nH]c(CO)c(-c3ccccc3)c2c1,-,0,0,?,0,0
Cc1cc(C)c2c(N)c3cccc(C)c3nc2n1,18µM,0,0,?,0,0
CC(C)(C)c1ccc(C(=O)NC(=S)NCc2ccco2)cc1,-,19µM,0,0,0,0
CC(=O)N=Cc1c(C)c(C#N)c(=O)n(C)c1O,0,0,0,0,0,0
COc1ccc(CNC(=O)COC(=O)c2n[nH]c3ccccc23)cc1OC,0,0,0,16.4µM,0,0
Cc1ccc(NC(=S)NNC(=O)c2c(Cl)c(C)nn2C)cc1,-,0,0,0,0,0
SMILES,SMN2 splice up,FLuc counter,Rab9 promoter act,ELG1 DNA repair,ELG1 genotoxic,NPC1 promoter act
COc1ccc(-c2csc(CCN3N=C(C)CC3=O)n2)cc1,0,?,0,?,0,0
CCOC(=O)CCc1c(C)c2ccc(OCc3cc([N+](=O)[O-])ccc3OC)c(C)c2oc1=O,0,0,0,0,?,0
CSc1ccc(/C=N/Nc2nc(C)cc(C)n2)cc1,0,0,0,?,0,0
COc1ccc(-c2cc(-c3ccccc3)nc3ncnn23)cc1,0,0,0,?,0,0
O=C(Cc1ccccc1)Nc1ccc(NC(=O)Cc2ccccc2)c(Cl)c1,-,0,0,0,0,0
CCN1CCN(c2cc(C)c3cc(NC(=O)/C=C/c4cccc(Cl)c4)ccc3n2)CC1,0,0,-,-,-,-
COc1cccc(N/C=C/C(=O)c2ccc(C)cc2)c1,-,0.24µM,0.5µM,?,1.5µM,0.45µM
Cn1c(=O)c(=O)n(C)c2cc(N3CCCC3)c(NC(=O)c3ccc(C(C)(C)C)cc3)cc21,0,0,-,-,-,-
O=C(NC1CCCCC1)C(=S)NC1CCCCC1,14µM,?,3.5µM,?,?,2.8µM
COc1ccc(C(=O)Nc2ccccc2N2CCN(C(=O)C(C)C)CC2)cc1Cl,0,0,0,23.1µM,0,0
Cc1c(Nc2nc(-c3cccc([N+](=O)[O-])c3)cs2)c(=O)n(-c2ccccc2)n1C,-,0,0,0,0,0
CCC1CN(C(=O)N2CCC(C(=O)NCc3cccc(C)c3)CC2)c2ccccc2O1 (centres undefined),-,0,-,-,-,-
Cc1cc(C)nc(NS(=O)(=O)c2ccc(NC(=O)CSc3nc(-c4ccccc4)c(C#N)c(=O)[nH]3)cc2)n1,0,11µM,0,0,0,0
CC(C)NC(=O)N1CCN(S(=O)(=O)c2ccc3c(ccn3C)c2)CC1,-,0,-,-,-,-
c1ccc2c(c1)CCC[C@@H]2C1=NCCN1,0,-,-,-,-,-
CC(=O)c1cccc(NC(=O)c2ccc(C(=O)Nc3cccc(C(C)=O)c3)nc2)c1,0,0,0,0,0,0
N#Cc1cc2cc3c(cc2nc1N1CCCCC1)OCCO3,12.6µM,4.26µM,6.31µM,?,?,?
Cc1ccc(Nc2ccc(NCc3ccccc3)nn2)cc1C,?,17µM,0,?,?,0
CCCCC(CC)CNC(=O)CN1C(=O)CSc2ccc(S(=O)(=O)N3CCOCC3)cc21 (centres undefined),-,0,-,-,-,-
O=C1S/C(=C/c2ccc(N3CCOCC3)o2)C(=O)N1Cc1ccc(F)cc1,0,?,0,0,0,0
CCOc1cc(/C=N/Nc2ccccc2Cl)ccc1OCC(=O)O,0,21.3µM,0,?,?,0
CCCN1C(=O)C(Cc2nc3ccccc3c(=O)n2CC)c2ccccc21 (centres undefined),0,0,-,-,-,-
CCOc1ccc(CC(=O)NCCc2sc3nc(-c4ccc(OC)cc4)nn3c2C)cc1,-,0,-,-,-,-
CCSc1nnc(-c2cccs2)o1,0,0,0,?,?,0

# High-throughput results from PubChem.
